Measurements taken from PubChem BioAssay AID1159580 (chemical genetic matrix, 2015).
Where “and” joins values, the source holds several entries; their conditions need not be identical. Identical values can stand only once. Among all 5,500 compounds or so, about 2,000 (36%) were called active. About 18% were inconclusive and are not listed. No stated cut-off is given here; in the data, active means normalized growth mostly below about 0.91 (no sharp cut-off); inconclusive means no clear call, values can overlap the other calls; inactive means mostly above about 0.92. This is one part of the list.

Test: chemical genetic growth profiling, strain panel (AID 1159580);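 further: tested at 20 µM; growth read once vehicle control cultures reached saturation at 30 °C; 1 = growth at the plate median or of vehicle wells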
Conditions: S. cerevisiae deletion strains, growth OD

Measured: normalized growth

CS(=O)(=O)OCCCCOS(C)(=O)=O
active: locus YBR009C, strain hhf1, stronger effect = lower value 1.11 [resistant] | locus YJL164C, strain tpk1, stronger effect = lower value 1.09 [resistant] | locus YKR001C, strain vps1, stronger effect = lower value 0.89 | locus YNR052C, strain pop2, stronger effect = lower value 0.908
inactive: locus YAL013W, strain DEP1, stronger effect = lower value 0.954 | locus YAL021C, strain ccr4, stronger effect = lower value 0.999 | locus YAL026C, strain drs2, stronger effect = lower value 1.02 | locus YAL030W, strain snc1, stronger effect = lower value 1.03 | locus YBL061C, strain skt5, stronger effect = lower value 1.01 | locus YBR021W, strain FUR4, stronger effect = lower value 1.01 | locus YBR023C, strain chs3, stronger effect = lower value 1.01 | locus YBR171W, strain sec66, stronger effect = lower value 1.03 | locus YBR229C, strain ROT2, stronger effect = lower value 0.994 | locus YBR231C, strain swc5, stronger effect = lower value 0.993 | locus YBR279W, strain paf1, stronger effect = lower value 1.01 | locus YCL011C, strain gbp2, stronger effect = lower value 1.04 | locus YCL016C, strain dcc1, stronger effect = lower value 1.05 | locus YCL029C, strain bik1, stronger effect = lower value 0.956 | locus YCL069W, strain vba3, stronger effect = lower value 1.03 | locus YCR088W, strain abp1, stronger effect = lower value 1.02 | locus YDL005C, strain med2, stronger effect = lower value 1.01 | locus YDL035C, strain GPR1, stronger effect = lower value 1.02 | locus YDL040C, strain nat1, stronger effect = lower value 1 | locus YDL074C, strain BRE1, stronger effect = lower value 0.901 | locus YDL101C, strain DUN1, stronger effect = lower value 0.948 | locus YDL185W, strain tfp1, stronger effect = lower value 0.918 | locus YDL192W, strain arf1, stronger effect = lower value 0.942 | locus YDR001C, strain nth1, stronger effect = lower value 1.01 | locus YDR069C, strain doa4, stronger effect = lower value 1.02 | locus YDR101C, strain arx1, stronger effect = lower value 0.961 | locus YDR137W, strain rgp1, stronger effect = lower value 1.03 | locus YDR159W, strain sac3, stronger effect = lower value 0.996 | locus YDR162C, strain NBP2, stronger effect = lower value 0.961 | locus YDR195W, strain ref2 0.973 | locus YDR297W, strain sur2, stronger effect = lower value 1.05 | locus YDR318W, strain mcm21, stronger effect = lower value 0.962 | locus YDR334W, strain swr1, stronger effect = lower value 1.01 | locus YDR335W, strain msn5, stronger effect = lower value 1.04 | locus YDR388W, stronger effect = lower value 0.963 | locus YDR392W, strain spt3, stronger effect = lower value 1.04 | locus YDR502C, strain sam2, stronger effect = lower value 0.973 | locus YEL003W, strain gim4, stronger effect = lower value 1.03 | locus YEL037C, strain rad23, stronger effect = lower value 1.02 | locus YEL061C, strain CIN8 (second series), stronger effect = lower value 1.01 | locus YEL061C, strain CIN8, stronger effect = lower value 0.979 | locus YER015W, strain faa2, stronger effect = lower value 0.998 | locus YER016W, strain bim1, stronger effect = lower value 1.03 | locus YER110C, stronger effect = lower value 0.93 | locus YER111C, strain swi4, stronger effect = lower value 1.02 | locus YER155C, strain BEM2 (second series), stronger effect = lower value 1.02 | locus YER155C, strain BEM2, stronger effect = lower value 1 | locus YER167W, strain BCK2, stronger effect = lower value 1.01 | locus YFR010W, strain ubp6, stronger effect = lower value 0.996 | locus YGL078C, strain dbp3, stronger effect = lower value 0.987 | locus YGL086W, strain mad1, stronger effect = lower value 0.954 | locus YGL167C, strain pmr1, stronger effect = lower value 1.05 | locus YGL173C, strain kem1, stronger effect = lower value 1.01 | locus YGL227W, strain vid30, stronger effect = lower value 1.02 | locus YGL240W, strain doc1, stronger effect = lower value 1.05 | locus YGL248W, strain PDE1, stronger effect = lower value 0.95 | locus YGL253W, strain hxk2, stronger effect = lower value 1.03 | locus YGR078C, strain PAC10, stronger effect = lower value 0.935 | locus YGR135W, strain pre9, stronger effect = lower value 0.934 | locus YGR252W, strain gcn5, stronger effect = lower value 0.861 | locus YHR013C, strain ard1, stronger effect = lower value 1.09 | locus YHR027C, strain rpn1, stronger effect = lower value 1 | locus YHR030C, strain SLT2, stronger effect = lower value 0.979 and 1 | locus YHR079C, strain IRE1 (second series), stronger effect = lower value 0.952 | locus YHR079C, strain IRE1, stronger effect = lower value 0.994 | locus YHR094C, strain hxt1, stronger effect = lower value 0.981 | locus YHR129C, strain ARP1, stronger effect = lower value 0.969 | locus YHR142W, strain chs7, stronger effect = lower value 1.07 | locus YHR200W, strain rpn10, stronger effect = lower value 0.948 | locus YIL066C, strain RNR3, stronger effect = lower value 1 | locus YIL073C, strain SPO22, stronger effect = lower value 0.907 | locus YIL125W, strain kgd1, stronger effect = lower value 0.981 | locus YIR030C, strain dcg1, stronger effect = lower value 0.962 | locus YJL092W, strain hpr5, stronger effect = lower value 1.03 | locus YJL095W, strain BCK1 (second series), stronger effect = lower value 1.05 | locus YJL095W, strain BCK1, stronger effect = lower value 0.833 and 0.987 | locus YJL115W, strain asf1, stronger effect = lower value 1.01 | locus YJL129C, strain trk1, stronger effect = lower value 0.999 | locus YJL134W, strain LCB3, stronger effect = lower value 0.986 | locus YJL154C, strain vps35, stronger effect = lower value 1.02 | locus YJL166W, strain qcr8, stronger effect = lower value 1.01 | locus YJL168C, strain set2, stronger effect = lower value 0.955 | locus YJL187C, strain SWE1 (second series), stronger effect = lower value 0.933 | locus YJL187C, strain SWE1, stronger effect = lower value 1.03 | locus YJR043C, strain POL32, stronger effect = lower value 1.01 | locus YJR066W, strain TOR1, stronger effect = lower value 0.985 | locus YKL009W, strain mrt4, stronger effect = lower value 0.967 | locus YKL068W, stronger effect = lower value 0.99 | locus YKL085W, strain MDH1 (second series), stronger effect = lower value 0.975 | locus YKL085W, strain MDH1, stronger effect = lower value 0.975 | locus YKL160W, strain elf1, stronger effect = lower value 1.05 | locus YKL190W, strain CNB1, stronger effect = lower value 0.977 | locus YKR026C, strain gcn3, stronger effect = lower value 1.02 | locus YKR091W, strain srl3, stronger effect = lower value 1.03 | locus YLL001W, strain dnm1, stronger effect = lower value 1.03 | locus YLL026W, stronger effect = lower value 1.03 | locus YLL041C, strain sdh2, stronger effect = lower value 1.02 | locus YLR027C, strain aat2, stronger effect = lower value 1.04 | locus YLR039C, strain RIC1, stronger effect = lower value 0.985 | locus YLR058C, strain SHM2, stronger effect = lower value 0.969 | locus YLR102C, strain apc9, stronger effect = lower value 0.972 | locus YLR113W, strain HOG1, stronger effect = lower value 0.961 | locus YLR221C, strain rsa3, stronger effect = lower value 1.07 | locus YLR258W, strain gsy2, stronger effect = lower value 1.07 | locus YLR262C, strain YPT6 (second series), stronger effect = lower value 1.04 | locus YLR262C, strain YPT6, stronger effect = lower value 1.02 | locus YLR268W, strain sec22, stronger effect = lower value 0.95 | locus YLR320W, strain mms22, stronger effect = lower value 0.999 | locus YLR330W, strain CHS5, stronger effect = lower value 0.957 | locus YLR342W, strain FKS1 (second series), stronger effect = lower value 1.08 | locus YLR342W, strain FKS1, stronger effect = lower value 1.02 | locus YLR357W, strain rsc2, stronger effect = lower value 1.05 | locus YLR370C, strain arc18, stronger effect = lower value 1.03 | locus YLR371W, strain rom2, stronger effect = lower value 0.939 | locus YLR384C, strain iki3, stronger effect = lower value 1.01 | locus YLR418C, strain cdc73, stronger effect = lower value 0.872 | locus YML016C, strain PPZ1, stronger effect = lower value 0.981 | locus YML032C, strain rad52, stronger effect = lower value 0.97 | locus YML120C, strain ndi1, stronger effect = lower value 1.03 | locus YML124C, strain tub3, stronger effect = lower value 0.967 | locus YMR058W, strain fet3, stronger effect = lower value 1.01 | locus YMR078C, strain ctf18, stronger effect = lower value 0.942 | locus YMR125W, strain sto1, stronger effect = lower value 1.03 | locus YMR129W, stronger effect = lower value 1.02 | locus YMR205C, strain PFK2, stronger effect = lower value 1.01 | locus YMR223W, strain ubp8, stronger effect = lower value 0.934 | locus YMR231W, strain pep5, stronger effect = lower value 1.02 | locus YMR307W, strain GAS1, stronger effect = lower value 0.984 | locus YNL067W, strain RPL9B, stronger effect = lower value 0.928 | locus YNL071W, strain lat1, stronger effect = lower value 1.01 | locus YNL128W, strain TEP1, stronger effect = lower value 0.909 | locus YNL153C, strain GIM3, stronger effect = lower value 0.938 | locus YNL183C, strain NPR1, stronger effect = lower value 0.932 | locus YNL209W, strain ssb2, stronger effect = lower value 1.01 | locus YNL233W, strain BNI4, stronger effect = lower value 0.889 | locus YNL248C, strain rpa49, stronger effect = lower value 1.06 | locus YNL250W, strain rad50, stronger effect = lower value 0.964 | locus YNL271C, strain bni1, stronger effect = lower value 0.955 | locus YNL298W, strain CLA4, stronger effect = lower value 0.979 | locus YNL307C, strain MCK1, stronger effect = lower value 0.963 | locus YNL322C, strain KRE1 (second series), stronger effect = lower value 1.04 | locus YNR049C, strain mso1, stronger effect = lower value 1.02 | locus YOL006C, strain TOP1, stronger effect = lower value 0.696 | locus YOL012C, strain htz1 0.364 | locus YOL147C, strain pex11, stronger effect = lower value 0.972 | locus YOR001W, strain rrp6, stronger effect = lower value 1.03 | locus YOR061W, strain CKA2, stronger effect = lower value 0.987 | locus YOR069W, strain VPS5, stronger effect = lower value 0.986 | locus YOR070C, strain gyp1, stronger effect = lower value 1.01 | locus YOR080W, strain dia2, stronger effect = lower value 1.05 | locus YOR083W, strain WHI5, stronger effect = lower value 1.05 | locus YOR106W, strain vam3, stronger effect = lower value 1.03 | locus YOR136W, strain idh2, stronger effect = lower value 0.977 | locus YOR144C, strain elg1, stronger effect = lower value 0.984 | locus YOR184W, strain ser1, stronger effect = lower value 0.989 | locus YOR231W, strain MKK1, stronger effect = lower value 1 | locus YOR265W, strain rbl2, stronger effect = lower value 1.01 | locus YOR270C, strain vph1, stronger effect = lower value 1.07 | locus YOR290C, strain snf2, stronger effect = lower value 1.06 | locus YOR316C, strain cot1, stronger effect = lower value 0.972 | locus YPL051W, strain arl3, stronger effect = lower value 1.02 | locus YPL078C, strain atp4, stronger effect = lower value 1.02 | locus YPL106C, strain sse1, stronger effect = lower value 1.05 | locus YPL240C, strain hsp82, stronger effect = lower value 1.02 | locus YPL256C, strain CLN2, stronger effect = lower value 0.99 | locus YPR119W, strain clb2, stronger effect = lower value 0.951 | locus YPR141C, strain kar3, stronger effect = lower value 0.957 | locus YPR163C, strain tif3, stronger effect = lower value 0.962 | locus YPR167C, strain met16, stronger effect = lower value 0.975 | strain wtn01, stronger effect = lower value 0.953
